High-throughput results as filed in PubChem BioAssay.
Shown are actives, neighbours in structure and some others; about 9.6% of the full set was active somewhere.
Autophagy HCS: alters autophagy in cells; calls only at 10 µM (by protocol); MEF GFP-LC3 puncta imaging; test concentration mostly 10 µM; 190,000 tested, 0.98% active;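 active = percentage of spot-positive cells more than 3 SD above its plate mean, without a fluorescence outlier flag or 80% toxicity; inconclusive = no clear call, values can overlap the other calls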;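 note: spot-positive cell cutoff set from DMSO-treated cells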
Ins promoter up: MIN6 insulin promoter up-regulation; 190,000 tested, 0.3% active; z-score at 5 µM; MIN6 insulin promoter-GFP reporter, high-content imaging; stronger effect = higher value;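 active = z-score above 3 at 5 µM with at least 500 cells counted in the well; inconclusive = wells under 500 cells, flagged as cytotoxic or low count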
Insulin prom inh: TRM-6 insulin promoter activity inhibition. 130,000 tested, 0.9% active. TRM-6 cells (human fetal islet line), insulin promoter-eGFP reporter, imaging; reporter expression induced with tamoxifen. AID 1273. inhibition, % at 2 µM;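 active = inhibition above the mean plus 3 SD, with well images judged a real hit on visual review, cut at about 60% in these data, passing the limit was not always enough; inconclusive = inhibition over the cutoff but images rejected on review; inactive = inhibition not above the cutoff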
L major viab: Leishmania major promastigote growth inhibition; Leishmania major promastigotes, resazurin fluorescence viability; inhibition, % at 10 µM; 200,000 tested, 9% active; in the data active = inhibition above about 50%;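 note: promastigotes grown with compound for 44 hours at 28 °C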
HCT116 PTEN-null: PTEN-deleted cell growth suppression. HCT116 PTEN-null viability, CellTiter-Glo, 60 h; stronger effect = lower value. viability, % at 10 µM. 140,000 tested, 1.2% active. AID 827;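 active = viability at or below a set limit, 4 SD under the median of all tested compounds, cut at about 3.7% in these data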;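 note: PTEN knockout HCT116 line with beta catenin targeted HCT116 as companion control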
bCat KO growth: beta-catenin-lacking colon tumor cell growth suppression | HCT116 beta-catenin knockout viability, CellTiter-Glo, 60 h; stronger effect = lower value | viability, % at 10 µM | 140,000 tested, 1.5% active;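 active = viability at or under a set limit, the compound median less 4 SD, cut at about 6% in these data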;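 note: 0% = Hyamine 1622 control at 20 µM and 100% = untreated cell control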
Lmaj promast 1uM: inhibitors of Leishmania major promastigote growth, repeat at 1 uM. inhibition, % at 1 µM. L. major promastigote growth, resazurin fluorescence, 48 h. 1,100 tested, 13% active. shares compounds with L major viab;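 active = inhibition above about 50% in both repeat tests, limit read from the data; inconclusive = one repeat under the set limit, the other over it; inactive = both repeats under the set limit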
An asterisk follows results filed as active; i = inactive; u = inconclusive; x = not tested or not shown; + = active, no number.

SMILES	Autophagy HCS	Ins promoter up	Insulin prom inh	L major viab	HCT116 PTEN-null	bCat KO growth	Lmaj promast 1uM
O=C(c1ccc2c(c1)ncn2C1CCCCC1)N1CCC2(CC1)OCCO2	i	-0.19	23.1	1.6	22.2	17.0	x
COC(=O)C1CN(C#N)N(c2ccc(Cl)cc2)C12c1ccccc1-c1ccccc12 (stereo not given)	i	x	-100.0	100.4*	1.0*	1.2*	100.9*
COc1ccc(C(=O)C2CN(C)CC2c2ccc(Cl)cc2)cc1 (stereo not given)	i	-2.14	x	7.5	x	x	x
O=c1[nH]c2ccccc2n1C1CCN(CCCC(c2ccc(F)cc2)c2ccc(F)cc2)CC1	i	x	-13.6	82.5*	1.1*	1.4*	8.8
Cc1cccc(OP(=O)(Nc2cccnc2)Oc2cccc(C)c2)c1	i	0.04	-26.5	91.6*	85.2	90.2	u
Cc1ccc(C2=NC(C)(C)N3C2C3c2ccc([N+](=O)[O-])cc2)cc1 (stereo not given)	i	-1.15	-7.7	57.5*	91.8	101.0	-18.3
Cc1cc(C)c(S(=O)(=O)NCC2CCC(C(=O)N3CCC4(CC3)OCCO4)CC2)c(C)c1 (stereo not given)	i	x	-47.8	1.1	69.5	84.7	x
O=C(NC[P+](=O)O)OCc1ccccc1	i	-0.87	x	-8.1	97.3	94.2	x
C=CCN1C(=O)/C(=C\c2ccc(N3CCOCC3)o2)C(=O)NC1=S	i	0.66	0.0	-2.4	98.4	95.5	x
O=P(O)(O)C12CC3CC(CC(C3)C1)C2	i	-0.09	15.0	-6.3	104.3	91.2	x
O=C1C2CCN(CC2)C1Cc1ccc(OCCOc2ccccc2)cc1 (stereo not given)	i	-1.09	7.7	100.4*	78.6	77.1	96.6*
C[n+]1c(-c2ccccc2)cc(CCCCc2cc(-c3ccccc3)[n+](C)c(-c3ccccc3)c2)cc1-c1ccccc1	i	-3.73	x	100.4*	x	x	95.5*
CCNC(=O)NC(=O)C(C)OC(=O)c1c(C)nn(Cc2ccccc2)c1Cl (stereo not given)	i	0.61	10.0	-2.5	90.0	82.3	x
CCCCCCn1c(O)c(C=NC2CCCCC2N)c(=O)[nH]c1=O (stereo not given)	i	x	18.2	0.0	94.7	85.7	x
NC(=O)c1cn(C2OC(CO)C(O)C2O)c2ncnc(N)c12 (stereo not given)	i	x	63.6*	99.1*	3.0*	2.7*	97.3*
CSc1ccc(CNC2CN3CCC2CC3)cc1 (stereo not given)	i	-0.4	x	100.2*	88.9	83.9	65.5*
CN(C(=O)Oc1cccc2cccnc12)c1ccccc1	i	-0.04	x	-6.9	98.6	96.5	x
Cc1c(P(=S)(c2ccccc2)c2ccccc2)[n+]2ccccc2n1C	i	-0.61	x	72.9*	x	x	-8.6
O=P(O)(O)Cc1c(Cl)cccc1Cl	i	0.3	-33.3	5.1	95.7	92.8	x
COc1ccc(-c2cc(-c3ccccc3)[n+](C)c(-c3ccccc3)c2)cc1	i	-4.19	-40.0	100.1*	x	x	10.7
CC(=O)c1ccc2c(c1)C1C(Cl)C(Sc3ccccc3[N+](=O)[O-])CC1C(c1ccccc1[N+](=O)[O-])N2 (stereo not given)	i	-0.2	30.8	53.6*	70.1	77.8	16.4
Cc1nc2c(=O)n(C)c(=O)nc-2n(C)n1	i	u	-155.2	100.5*	1.5*	1.5*	101.2*
Cn1cccc1/C=C1\C(=O)NC(=O)N(Cc2ccco2)C1=O	i	x	x	2.6	x	x	x
Nc1nc(SCCC(F)=C(F)F)n[nH]1	i	-0.2	x	-4.5	x	x	x
COc1cccc(C(=O)C2CN(C)CC2c2ccc(Cl)cc2)c1 (stereo not given)	i	-1.6	x	10.6	x	x	x
SMILES	Autophagy HCS	Ins promoter up	Insulin prom inh	L major viab	HCT116 PTEN-null	bCat KO growth	Lmaj promast 1uM
CC(C)(C)c1ccc(C(=O)C2CCCN(C3CCC3)C2)cc1 (stereo not given)	i	x	x	93.1*	x	x	80.4*
CCNC(=O)NC(=O)C(C)OC(=O)c1c(C)nn(Cc2ccccc2Cl)c1Cl (stereo not given)	i	-0.07	-56.0	50.7*	89.0	78.1	-12.0
COc1ccc(CCN(C)Cc2ccc(F)cc2F)cc1OC	i	-0.16	-2.8	4.6	x	86.6	x
CC(C)N1C(=O)CC2(CC[N+](C)(CCOC(=O)C(O)(c3ccccc3)c3ccccc3)CC2)C1=O (stereo not given)	i	x	-37.1	93.4*	98.6	88.7	-3.1
COc1ccc(C(=O)C2CCCN(Cc3ccc(C)s3)C2)c(OC)c1 (stereo not given)	i	-0.78	x	80.5*	x	x	9.6
COc1ccc(NP(=O)(Oc2ccccc2OC)Oc2ccccc2OC)cc1	i	-0.25	-57.1	3.1	90.5	96.2	x
O=C1C=C2C=C[C@H]3C[C@]2(O1)[C@@H]1CCCCN13	i	1.47	-52.4	50.6*	9.8	12.9	-1.6
CC1(C)C[C@H]2C=C(C=O)[C@]3(C=O)C[C@]3(C)[C@H]2C1	i	u	-277.3	83.6*	1.8*	2.0*	-8.2
Cc1ccc(N2Cc3ccccc3C2=N)cc1[N+](=O)[O-]	i	-0.42	20.0	-3.7	x	x	x
CCNC(=O)[C@H]1O[C@@H](n2cnc3c(N)ncnc32)[C@H](O)[C@@H]1O	x	0.18	x	x	x	x	x
c1ccc2[nH]c(CCNC3CCCCC3)nc2c1	i	0.09	-2.9	9.1	87.7	90.0	x
CN1/C(=C\C=C\C2=[N+](C)c3ccc4ccccc4c3C2(C)C)C(C)(C)c2ccccc21	+	u	-151.3	97.7*	0.1*	0.4*	100.6*
CCOC(C(=O)OCCC[N+](C)(CC)CC)(c1ccccc1)c1ccccc1	i	-0.3	13.0	5.2	111.7	92.7	x
COCCOC(=O)C1=C(N)OC(C)=C(C(=O)OC)C12C(=O)Nc1ccccc12 (stereo not given)	i	0.85	53.6	-5.2	92.8	94.3	x
COc1ccc(C(=O)C2CCCN(Cc3cccc(C)n3)C2)c(OC)c1 (stereo not given)	x	-0.16	x	x	x	x	x
Cc1cc(C)nc(N2Cc3ccccc3C2=N)n1	i	x	x	50.5*	x	x	-4.6
CN1C[C@H](CNC(=O)OCc2ccccc2)C[C@@H]2c3cccc4c3c(cn4C)C[C@H]21	i	x	-50.0	69.2*	40.6	31.8	0.8
CCOP(=S)(NN(Cc1ccccc1)C(=O)c1ccccc1)OCC	i	0.06	-16.7	88.6*	83.7	92.7	-22.3
N[C@@H](Cc1cc(Br)c(O)c(Br)c1)C(=O)O	i	x	-4.8	7.4	84.9	80.8	x
Cc1nnc(SCc2nc3ccccc3c(=O)n2-c2ccccc2Cl)n1N	i	x	-286.1	-0.7	95.4	89.3	x
Cc1cccc(C)c1OP(N)(=O)OCC(F)(F)F (stereo not given)	i	-0.38	21.6	68.0*	95.1	94.8	-2.9
